Bioassay records as filed in PubChem BioAssay.
KKLEB cytotox – counter-screen for CF NF-kB inhibitors: cytotoxicity; 0.36% of 360,000 active; activity change (cytotoxicity), % at 5 µM; KKLEB CF airway cells viability, ATPlite luminescence, overnight; hits give low values; cells stimulated with P. aeruginosa culture filtrate;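 active = corrected activity change at or below -50% at 5 µM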
HIF-2a inh – inhibitors of HIF-2a; 786-0 RCC cells HIF-2a reporter, luciferase luminescence, overnight; inhibition, % at 18.8 µM; AID 624352; 0.72% of 360,000 active;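 active = inhibition of the luminescence signal of 40% or more relative to plate controls, in a single-dose primary screen at 18.75 µM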
CF NFkB inh – cystic fibrosis NF-kB activation inhibition. KKLEB NF-kB-GFP reporter, PAF-induced, GFP fluorescence overnight. inhibition, % at 5 µM. 0.86% of 360,000 active;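 active = at least 50% inhibition at 5 µM, scaled per plate between neutral and stimulator controls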;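 also: PAF is a Pseudomonas aeruginosa culture filtrate used as stimulus; plate controls were PAF-stimulated DMSO wells for no effect and unstimulated DMSO wells for full effect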
TWEAK-Fn14 inh – TWEAK-Fn14 signaling inhibition. TWEAK-stimulated Fn14 reporter cells, luciferase luminescence, 8 h. inhibition, % at 10 µM. 2% of 360,000 active; in the data active = inhibition above about 50%
TROY signal inh – inhibitors of TROY-dependent NF-kB signaling. Q293 LMP1-TROYcd NF-kB luciferase reporter, 4 h. inhibition, % at 10 µM. 0.98% of 360,000 active. AID 1347056;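 active = compounds whose plate-normalised and pattern-corrected inhibition of the luciferase reporter signal at the single screening dose is 50% or more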
Peg3 promoter – inhibitors of Peg3 promoter; HeLa PEG-Prom luciferase reporter, luminescence, overnight; inhibition, % at 20 µM; 1.7% of 360,000 active; AID 588405;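 active = inhibition of at least 50% at 20 µM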
Mdm2-MdmX confirm – confirmation of inhibitors of human Mdm2/MdmX interaction, set 2; shares compounds with HIF-2a inh; SaOS-2 split-luciferase Mdm2/MdmX complementation, luminescence; inhibition, % at 8 µM; 99% of 740 active; AID 504601;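 active = mean inhibition of the luminescence signal across two replicates at or above 26 percent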
HIF-2a conf – confirmation of HIF-2a inhibitors; shares compounds with HIF-2a inh; 786-0 RCC cells, HIF-2a luciferase reporter luminescence, overnight; inhibition, % at 18.8 µM; 56% of 1,800 active; AID 651580;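 active = mean inhibition across four replicates of at least 40 percent at the single tested concentration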
HIF-1a cs – inhibits HIF-1a reporter, a counter-screen for HIF-2a inhibitors; shares compounds with HIF-2a inh; MiaPaCa-2 HIF-1a luciferase reporter, desferoxamine, overnight; 72% of 1,800 active; inhibition, % at 18.8 µM;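 active = mean inhibition of the reporter signal across four replicates at the single tested dose of 50% or more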
An asterisk follows results filed as active; / = no result given. The list is not random: actives were taken first. Their share in the collection is about 4%.

SMILES | KKLEB cytotox | HIF-2a inh | CF NFkB inh | TWEAK-Fn14 inh | TROY signal inh | Peg3 promoter | HIF-2a conf | HIF-1a cs | others
COc1ccc(C(=O)N2CCCC(N3CCN(c4ccccc4F)CC3)C2)c(OC)n1 (stereo not given) | 9 | -1 | -8 | -9 | 11 | 5 | / | /
Cc1cc(C)n(C(=O)/C(C#N)=N/Nc2cc(Cl)cc(Cl)c2)n1 | -62* | 5 | 57* | 51* | 68* | 34 | / | / | Mdm2-MdmX confirm=95*
O=C(NNc1nc2ccccc2s1)Nc1ccc(Cl)c(Cl)c1 | -19 | 40* | 8 | 52* | 82* | -10 | -28 | 48
COc1cc([C@H]2Oc3cc([C@H]4Oc5cc(O)cc(O)c5C(=O)[C@@H]4O)ccc3O[C@@H]2CO)ccc1O | -1 | 1 | 20 | -13 | 17 | -7 | / | /
CCOc1ccc(C(Nc2cccnc2)c2cc(Cl)c3cccnc3c2O)cc1 (stereo not given) | -9 | 27 | 5 | -14 | 2 | 46 | / | /
COCCCNC(=O)c1ccc(-n2nc(C(F)(F)F)cc2-c2cccs2)cc1 | -10 | 49* | 44 | 5 | 7 | 40 | 34 | 41
Cc1ccc(-c2nc(NC(=O)c3nn(C)cc3[N+](=O)[O-])sc2C)cc1 | -64* | 93* | 89* | 59* | 28 | 109* | 85* | 105* | Mdm2-MdmX confirm=103*
C[C@H](CO)N1C[C@H](C)[C@@H](CN(C)C(=O)Nc2ccccc2)Oc2c(NC(=O)C3CCCCC3)cccc2C1=O | 1 | 11 | -1 | 11 | 5 | 9 | / | /
Cc1ccc(N2C(N)=C(C#N)C(c3cccnc3)C3=C2CC(C)(C)CC3=O)cc1 (stereo not given) | 2 | 0 | 0 | -15 | -14 | 17 | / | /
CCN(CC(=O)Nc1ccc(NC(C)=O)cc1)C(=O)C1(c2ccc(Cl)cc2)CCC1 | 12 | 51* | -54 | 3 | -23 | 17 | 32 | 1
O=C(O)c1ccccc1NC(=O)C(Cc1ccccc1)N1C(=O)c2ccccc2C1=O (stereo not given) | 4 | 42* | -7 | -2 | -9 | 10 | 3 | -10
CC1(C)CC1C(=O)Nc1ccc([N+](=O)[O-])cc1Br (stereo not given) | -4 | -13 | 9 | 4 | -16 | -14 | / | /
Cc1cccc(Cn2ncc(Cl)c(Cl)c2=O)c1 | 11 | 13 | 23 | 41 | 6 | 44 | / | / | Mdm2-MdmX confirm=103*
CCOC(=O)N1CCN(C(=O)c2ccc3nc(C)sc3c2)CC1 | -4 | 4 | 5 | 9 | -11 | -12 | / | /
O=C(NCCN1C(=O)S/C(=C\c2cccc(Cl)c2Cl)C1=O)C1=COCCO1 | -36 | -47 | 37 | 9 | -5 | -9 | / | /
Cc1ccc(C)c(C(=O)Cn2ncc(Cl)c(Cl)c2=O)c1 | -13 | 86* | 31 | 68* | 3 | 109* | 13 | 104*
CC(=O)N1c2ccccc2N=C(c2ccc(C(F)(F)F)cc2)C1C(=O)NC1CCCC1 (stereo not given) | / | -17 | / | / | / | / | / | /
COc1ccc(C=C2C(=O)c3ccccc3C2=O)cc1O | -8 | 11 | -8 | -9 | 43 | -4 | / | /
CCOc1ccc(-c2noc(CCC(=O)O)n2)cc1 | -13 | 75* | -5 | 71* | 30 | -15 | 81* | 69*
Cc1ccc(S(=O)(=O)/N=C(\Sc2ccccc2)c2ccccc2)cc1 | 3 | 43* | 1 | 9 | 6 | 56* | 56* | 49
O=C(c1ccco1)N1CCN(c2ncnc3scc(-c4ccccc4)c23)CC1 | -7 | 26 | 24 | -2 | 0 | 28 | / | /
COc1ccc(/C=N\n2nnc3ccccc32)cc1 | -19 | 40* | 1 | 90* | 45 | 48 | 72* | 42
CS(=O)(=O)N1CCN(c2ccc(NC(=O)c3ccc([N+](=O)[O-])o3)cc2)CC1 | -65* | 79* | 84* | 1 | -19 | 104* | 10 | 57*
CC(=O)c1ccc(N=Nc2c(C)[nH][nH]c2=O)cc1 | 4 | -165 | 4 | -23 | -24 | -121 | / | /
CC(=O)Nc1cc(-c2cccc(C(=O)NCCN(C)C)c2)cn2c(-c3cccc(C(F)(F)F)c3)cnc12 | -30 | 95* | -79 | -314 | -18 | 99* | 1 | 105*
SMILES | KKLEB cytotox | HIF-2a inh | CF NFkB inh | TWEAK-Fn14 inh | TROY signal inh | Peg3 promoter | HIF-2a conf | HIF-1a cs | others
O=C(NC(NC(=S)Nc1ccccc1)C(Cl)(Cl)Cl)c1cccc(Cl)c1 (stereo not given) | -9 | 47* | 19 | 75* | 30 | 15 | 39 | 102*
Cc1ccc2nc(N(CCCN(C)C)C(=O)c3ccc(S(=O)(=O)N4CCc5ccccc5C4)cc3)sc2c1 | -50 | 88* | -91 | -154 | -46 | 101* | 43* | 99*
O=C(NCCC(=O)N(CCc1ccccc1)Cc1ccccc1)c1ccc([N+](=O)[O-])cc1 | -3 | 5 | -27 | 7 | 3 | 0 | / | /
Cc1ccc(C)c(OCc2ccc(C(=O)NN)o2)c1 | 0 | 40* | -18 | 34 | 5 | -2 | 29 | -4
O=C(OCn1ncc(Cl)c(Cl)c1=O)c1ccc(C(F)(F)F)cc1 | -12 | 93* | 49 | 79* | 25 | 105* | 60* | 104* | Mdm2-MdmX confirm=103*
COc1ccc(N(C(=O)CCl)C(C(=O)NCCc2ccccc2)c2cccs2)cc1Cl (stereo not given) | -104* | 95* | 89* | 52* | -15 | 102* | 99* | 103*
CC(C)N1C(=O)/C(=C/c2nc3ccccc3c(=O)n2-c2ccccc2)c2ccccc21 | 1 | 64* | 3 | 44 | 3 | 32 | 59* | 102*
O=C(NCc1cccnc1)c1cc(C2CCCCN2C(=O)c2ccc(Cl)cc2)on1 (stereo not given) | 4 | 0 | -18 | -22 | 10 | -6 | / | /
CC(CCN1C(Nc2ccccc2)=NC[C@@H]1C)c1ccccc1 (stereo not given in full) | 2 | 0 | 8 | -6 | 0 | -2 | / | /
CCCN1CCc2c(sc(NC(=O)c3ccc(S(=O)(=O)N(C)c4ccccc4)cc3)c2C(N)=O)C1 | -26 | 4 | -20 | -21 | 2 | -2 | / | /
CCC[C@H](CN[C@@H](CNC)[C@H](C)O)NCCc1ccc(OC)cc1 | 1 | 8 | -7 | -13 | -1 | -3 | / | /
COc1ccc(N(CCCN2C(=O)c3cccc4cccc(c34)C2=O)C(=O)c2cccnc2)cc1 | -15 | 10 | 19 | -4 | 7 | 38 | / | /
O=C1NC(=S)SC1=Cc1ccc2c(c1)OCO2 | -24 | -137 | 39 | -4 | 0 | -78 | / | /
CCSc1ccc(-c2cc(NC=O)c3ncc(-c4cccc(C(=O)NCCN(C)C)c4)n3c2)cc1 | -2 | 92* | -30 | -181 | -12 | 89* | -9 | 101*
O=[N+]([O-])c1ccc(Sc2ccc(F)cc2)nc1 | 2 | -10 | -2 | 2 | 2 | 2 | / | /
